Source: PubChem BioAssay (Tox21)
Several values for one entry are separate records, joined by “and”; a condition that tells them apart may be missing. Equal entries are not always repeated. Records with an inconclusive call do not appear. Some compounds were tested as several samples or in several runs, with calls that do not always agree. Activity calls are given as the source filed them. Calls follow the shape of the dose curve; as a rule, active = well fitted curve in the direction sought with a large enough effect in the repeat runs; inconclusive = weak or mixed curves; inactive = no such curve, though single readings can be large; an effect the other way counts as inactive or inconclusive.

Tests used:
[1] = A CellTox Green Cytotoxicity Assay to monitor cytotoxicity in HEK293 cells - 0 hour (AID 1224869); also: nearly all actives have a fitted effect of over 50% in size
In short: (§1)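 Cytotoxicity was tracked continuously in HEK293 cells by a DNA-binding dye excluded from viable cells. Compounds were transferred in DMSO 5 h after seeding; fluorescence was recorded at intervals up to 40 h.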

[2] = qHTS RealTime-Glo MT Cell Viability Assay in HepG2 cells - 40 hour (AID 1224870); also: nearly all actives have a fitted effect of over 50% in size
In short: (§2)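 HepG2 cells mixed with RealTime-Glo MT reagents (NanoLuc plus cell-permeant prosubstrate) were seeded at 600 cells/well, incubated 5 h at 37 C/5% CO2, then pinned with compounds in DMSO; nonlytic luminescence tracked viability during 40 h treatment.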

[3] = A CellTox Green Cytotoxicity Assay to monitor cytotoxicity in HEK293 cells - 40 hour (AID 1224871); also: nearly all actives have a fitted effect of over 45% in size
In short: as §1

[4] = qHTS RealTime-Glo MT Cell Viability Assay in HEK293 cells - 16 hour (AID 1224872); also: nearly all actives have a fitted effect of over 50% in size; also: potency is read from the fitted curve at half-maximal effect
In short: (§3)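 Homogeneous bioluminescent viability format in HEK293 cells (600 cells/well). Following 5 h at 37 C/5% CO2, 23 nL compound was pintooled; the signal was measured repeatedly during 40 h incubation.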

[5] = qHTS RealTime-Glo MT Cell Viability Assay in HepG2 cells - 8 hour (AID 1224873); also: nearly all actives have a fitted effect of over 55% in size
In short: as §2

[6] = A CellTox Green Cytotoxicity Assay to monitor cytotoxicity in HEK293 cells - 24 hour (AID 1224875); also: series mostly up to about 77 µM; nearly all actives have a fitted effect of over 45% in size
In short: as §1

[7] = qHTS RealTime-Glo MT Cell Viability Assay in HepG2 cells - 32 hour (AID 1224877); also: nearly all actives have a fitted effect of over 55% in size
In short: (§4)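 Cell number in HepG2 cultures estimated from NanoLuc luminescence generated by metabolic reduction of a prosubstrate by living cells. The homogeneous, nonlytic format allowed repeated reads at 0, 8, 16, 24, 32 and 40 h of compound exposure.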

[8] = A CellTox Green Cytotoxicity Assay to monitor cytotoxicity in HepG2 cells - 24 hour (AID 1224878); also: nearly all actives have a fitted effect of over 45% in size; also: potency is read from the fitted curve at half-maximal effect
In short: (§5)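 Real-time, homogeneous cytotoxicity readout: dead-cell DNA staining by CellTox Green in HepG2 monolayers, fluorescence measured at timed intervals up to 40 h of continuous compound exposure.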

[9] = A CellTox Green Cytotoxicity Assay to monitor cytotoxicity in HepG2 cells - 40 hour (AID 1224879); also: nearly all actives have a fitted effect of over 40% in size; also: potency is read from the fitted curve at half-maximal effect
In short: as §5

[10] = qHTS RealTime-Glo MT Cell Viability Assay in HEK293 cells - 0 hour (AID 1224880); also: top concentration of the series differs between compounds; nearly all actives have a fitted effect of over 45% in size
In short: (§6)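 Nonlytic bioluminescent viability monitoring. HEK293 at 600 cells/well with reagent; 5 h settle; compound transfer by pintool; plates held at 37 C and read at set time points.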

[11] = A CellTox Green Cytotoxicity Assay to monitor cytotoxicity in HEK293 cells - 32 hour (AID 1224881); also: nearly all actives have a fitted effect of over 40% in size
In short: as §1

[12] = A CellTox Green Cytotoxicity Assay to monitor cytotoxicity in HepG2 cells - 0 hour (AID 1224882); also: nearly all actives have a fitted effect of over 35% in size
In short: as §5

[13] = A CellTox Green Cytotoxicity Assay to monitor cytotoxicity in HepG2 cells - 32 hour (AID 1224883); also: nearly all actives have a fitted effect of over 50% in size; also: potency is read from the fitted curve at half-maximal effect
In short: as §5

[14] = A CellTox Green Cytotoxicity Assay to monitor cytotoxicity in HEK293 cells - 8 hour (AID 1224884); also: nearly all actives have a fitted effect of over 35% in size
In short: as §1

[15] = qHTS RealTime-Glo MT Cell Viability Assay in HEK293 cells - 32 hour (AID 1224868)
In short: as §3

[16] = qHTS RealTime-Glo MT Cell Viability Assay in HEK293 cells - 40 hour (AID 1224874); conditions: RealTime-Glo luminescence; max response: stronger effect = lower value; also: nearly all actives have a fitted effect of over 50% in size; also: potency is read from the fitted curve at half-maximal effect
In short: as §6

[17] = A CellTox Green Cytotoxicity Assay to monitor cytotoxicity in HepG2 cells - 16 hour (AID 1224876); also: nearly all actives have a fitted effect of over 45% in size
In short: as §5

[18] = qHTS RealTime-Glo MT Cell Viability Assay in HepG2 cells - 24 hour (AID 1224867); also: nearly all actives have a fitted effect of over 50% in size
In short: as §4
% is scaled to controls: 0 for no effect and ±100 for the full control effect.

CCCSc1ccc2nc(NC(=O)OC)[nH]c2c1
inactive: outcome [1] | outcome [2] | Potency [3] | Potency [4] | outcome [5] | Potency [6] | outcome [7] | Potency [10] | Potency [11] | outcome [12] | outcome [14]
active: Potency [9] 1.34 µM
inactive and 1.51 µM (active): Potency [13]
inactive and 1.9 µM (active): Potency [8]

CC1CCC(C(C)C)C(O)C1 (stereo not given)
inactive: Potency [15] | outcome [1] | outcome [2] | Potency [3] | Potency [4] | outcome [5] | max response [16] -2.01% and 1.75% | Potency [6] | Potency [17] | outcome [7] | Potency [8] | Potency [9] | Potency [10] | Potency [11] | outcome [12] | Potency [13] | outcome [14]

CC1CCC2CC1C2(C)C (stereo not given)
inactive: Potency [15] | outcome [1] | outcome [2] | Potency [3] | Potency [4] | outcome [5] | max response [16] -4.21% and 10.8% | Potency [6] | Potency [17] | outcome [7] | Potency [8] | Potency [10] | outcome [12] | Potency [13] | outcome [14]

O=C(OCCOCCOC(=O)c1ccccc1)c1ccccc1
inactive: outcome [18] | outcome [1] | outcome [2] | Potency [3] | outcome [5] | max response [16] -18.1% | Potency [6] | outcome [7] | Potency [8] | Potency [10] | outcome [12] | Potency [13] | outcome [14]

CC(=O)Nc1cccc(O)c1
inactive: Potency [15] | outcome [1] | outcome [2] | Potency [3] | Potency [4] | outcome [5] | max response [16] -14.2% and 4.42% | Potency [6] | Potency [17] | outcome [7] | Potency [8] | Potency [10] | Potency [11] | outcome [12] | Potency [13] | outcome [14]

Cc1cnc(C(=O)NCCc2ccc(S(=O)(=O)NC(=O)NC3CCCCC3)cc2)cn1
inactive: Potency [15] | outcome [1] | outcome [2] | Potency [3] | Potency [4] | outcome [5] | max response [16] 11.5% and 10.1% | Potency [6] | Potency [17] | outcome [7] | Potency [8] | Potency [10] | outcome [12] | Potency [13] | outcome [14]

CC(=O)CC(=O)Nc1ccccc1
inactive: outcome [18] | outcome [1] | outcome [2] | Potency [3] | Potency [4] | outcome [5] | max response [16] -1.61% and 1.86% | Potency [6] | Potency [17] | outcome [7] | Potency [8] | Potency [10] | outcome [12] | Potency [13] | outcome [14]

C=C(C)C(=O)Nc1ccc(Cl)c(Cl)c1
active: Potency [4] 22.1 µM and 21.8 µM | Potency [16] 19.7 µM and 24.4 µM
inactive: outcome [1] | outcome [2] | Potency [3] | outcome [5] | Potency [6] | Potency [17] | outcome [7] | Potency [8] | Potency [9] | Potency [10] | outcome [12] | Potency [13] | outcome [14]
